Our source for the inhibition values is PubChem BioAssay.

Each structure is given as a SMILES string. Values without a mark were called inactive. The source made the active and inactive calls. Unless noted, no stated cut-off is given here; in the data, active means inhibition above about 33%; inactive means the rest.

Test [1] is described as follows: StAR promoter reporter inhibitors, counter-screen for LRH-1 inverse agonist project, cell-based, luminescence, high throughput (AID 651611; in the data active means inhibition above about 28%). The following applies: StAR promoter luciferase reporter counterscreen, at 3.6 µM, stronger effect = higher value.
In test [2] the target is Nuclear receptor subfamily 5 group A member 2 (Homo sapiens) (UniProt O00482). Kind of test: LRH-1 (NR5A2) inverse agonists, retest, confirmation, cell-based, luminescence (AID 651613; in the data active means inhibition above about 42%;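 further: HEK293T cells co-transfected with LRH-1 and StAR promoter luciferase reporter; 0% = vehicle wells and 100% = parental cells lacking receptor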). The following applies: cell-based LRH-1 luciferase reporter, inverse agonism; at 3.6 µM; stronger effect = higher value.
Nuclear receptor subfamily 5 group A member 2 (Homo sapiens), sequence (O00482 whole entry, looked up): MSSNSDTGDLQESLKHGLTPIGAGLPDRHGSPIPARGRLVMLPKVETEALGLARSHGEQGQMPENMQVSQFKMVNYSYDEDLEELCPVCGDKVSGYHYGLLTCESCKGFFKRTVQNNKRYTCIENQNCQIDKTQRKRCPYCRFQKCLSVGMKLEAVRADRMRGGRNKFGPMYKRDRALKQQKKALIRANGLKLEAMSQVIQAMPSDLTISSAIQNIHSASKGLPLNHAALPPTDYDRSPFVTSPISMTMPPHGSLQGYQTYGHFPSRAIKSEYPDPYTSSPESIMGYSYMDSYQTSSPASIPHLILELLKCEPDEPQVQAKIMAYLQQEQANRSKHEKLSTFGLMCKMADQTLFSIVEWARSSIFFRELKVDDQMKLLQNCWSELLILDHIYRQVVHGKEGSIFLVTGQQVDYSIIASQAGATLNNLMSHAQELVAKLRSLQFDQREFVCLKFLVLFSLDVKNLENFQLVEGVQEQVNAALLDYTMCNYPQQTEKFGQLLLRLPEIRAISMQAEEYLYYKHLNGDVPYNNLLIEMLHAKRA
Test [3] has as its target Steroidogenic factor 1 (Homo sapiens) (UniProt Q13285). As to the kind of experiment: SF1 (NR5A1) inverse agonists, counter-screen for LRH-1 inverse agonist project, cell-based, luminescence, high throughput (AID 651614; in the data active means inhibition above about 44%;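 further: cells cotransfected with StAR promoter reporter and SF1 expression vector; 0% = vehicle on cells with receptor and 100% = vehicle on cells lacking receptor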). The following applies: cell-based SF1 luciferase reporter, at 3.6 µM, stronger effect = higher value. In general terms: A counterscreen serves to expose hits that act by an unwanted route or on another target.

A short description of test [4]: VP16 transactivation reporter inhibitors, counter-screen for LRH-1 inverse agonist project, cell-based, luminescence, high throughput (AID 651615). The conditions noted are these: Gal4-VP16 luciferase reporter cells, at 3.6 µM, stronger effect = higher value.
The subject of test [5] is transactivating tegument protein VP16 (Human herpesvirus 1). As to the kind of experiment: VP16 transactivation reporter inhibitors, counter-screen for SRC2 inhibitor project, cell-based, luminescence, single concentration (AID 652007; in the data active means inhibition above about 36%). The conditions noted are these: cell-based VP16 transactivation luciferase reporter, at 8.9 µM, stronger effect = higher value.
Test [6] addresses Nuclear receptor coactivator 2 (Homo sapiens) (UniProt Q15596). As to the kind of experiment: SRC2 coactivator transcriptional activity inhibitors, confirmation, cell-based, luminescence, HEK293, triplicate (AID 652008;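 active means mean inhibition above 46.5%, the solvent-only control mean plus 3 SD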;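 further: 0% = DMSO-treated cells and 100% = Gossypol at 36 µM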). The following applies: HEK293 GAL4-SRC2 luciferase reporter, at 8.9 µM, stronger effect = higher value. (In general: A reporter such as luciferase makes a cellular process visible.)

Steroidogenic factor 1 (Homo sapiens), sequence (Q13285 whole entry, looked up): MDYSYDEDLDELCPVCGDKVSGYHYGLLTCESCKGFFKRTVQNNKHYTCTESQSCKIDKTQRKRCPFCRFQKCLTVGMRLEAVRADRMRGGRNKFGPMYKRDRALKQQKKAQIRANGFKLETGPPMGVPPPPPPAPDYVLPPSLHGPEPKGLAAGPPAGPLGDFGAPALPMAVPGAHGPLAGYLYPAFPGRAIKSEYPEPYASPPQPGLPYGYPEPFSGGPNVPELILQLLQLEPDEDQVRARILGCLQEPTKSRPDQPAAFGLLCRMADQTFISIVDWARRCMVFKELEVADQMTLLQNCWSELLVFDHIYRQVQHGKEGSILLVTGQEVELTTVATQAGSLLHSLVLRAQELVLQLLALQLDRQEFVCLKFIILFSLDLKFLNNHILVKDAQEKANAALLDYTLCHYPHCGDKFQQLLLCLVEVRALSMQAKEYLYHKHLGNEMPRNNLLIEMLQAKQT
Nuclear receptor coactivator 2 (Homo sapiens), sequence (Q15596 whole entry, looked up, the tested form may be a part): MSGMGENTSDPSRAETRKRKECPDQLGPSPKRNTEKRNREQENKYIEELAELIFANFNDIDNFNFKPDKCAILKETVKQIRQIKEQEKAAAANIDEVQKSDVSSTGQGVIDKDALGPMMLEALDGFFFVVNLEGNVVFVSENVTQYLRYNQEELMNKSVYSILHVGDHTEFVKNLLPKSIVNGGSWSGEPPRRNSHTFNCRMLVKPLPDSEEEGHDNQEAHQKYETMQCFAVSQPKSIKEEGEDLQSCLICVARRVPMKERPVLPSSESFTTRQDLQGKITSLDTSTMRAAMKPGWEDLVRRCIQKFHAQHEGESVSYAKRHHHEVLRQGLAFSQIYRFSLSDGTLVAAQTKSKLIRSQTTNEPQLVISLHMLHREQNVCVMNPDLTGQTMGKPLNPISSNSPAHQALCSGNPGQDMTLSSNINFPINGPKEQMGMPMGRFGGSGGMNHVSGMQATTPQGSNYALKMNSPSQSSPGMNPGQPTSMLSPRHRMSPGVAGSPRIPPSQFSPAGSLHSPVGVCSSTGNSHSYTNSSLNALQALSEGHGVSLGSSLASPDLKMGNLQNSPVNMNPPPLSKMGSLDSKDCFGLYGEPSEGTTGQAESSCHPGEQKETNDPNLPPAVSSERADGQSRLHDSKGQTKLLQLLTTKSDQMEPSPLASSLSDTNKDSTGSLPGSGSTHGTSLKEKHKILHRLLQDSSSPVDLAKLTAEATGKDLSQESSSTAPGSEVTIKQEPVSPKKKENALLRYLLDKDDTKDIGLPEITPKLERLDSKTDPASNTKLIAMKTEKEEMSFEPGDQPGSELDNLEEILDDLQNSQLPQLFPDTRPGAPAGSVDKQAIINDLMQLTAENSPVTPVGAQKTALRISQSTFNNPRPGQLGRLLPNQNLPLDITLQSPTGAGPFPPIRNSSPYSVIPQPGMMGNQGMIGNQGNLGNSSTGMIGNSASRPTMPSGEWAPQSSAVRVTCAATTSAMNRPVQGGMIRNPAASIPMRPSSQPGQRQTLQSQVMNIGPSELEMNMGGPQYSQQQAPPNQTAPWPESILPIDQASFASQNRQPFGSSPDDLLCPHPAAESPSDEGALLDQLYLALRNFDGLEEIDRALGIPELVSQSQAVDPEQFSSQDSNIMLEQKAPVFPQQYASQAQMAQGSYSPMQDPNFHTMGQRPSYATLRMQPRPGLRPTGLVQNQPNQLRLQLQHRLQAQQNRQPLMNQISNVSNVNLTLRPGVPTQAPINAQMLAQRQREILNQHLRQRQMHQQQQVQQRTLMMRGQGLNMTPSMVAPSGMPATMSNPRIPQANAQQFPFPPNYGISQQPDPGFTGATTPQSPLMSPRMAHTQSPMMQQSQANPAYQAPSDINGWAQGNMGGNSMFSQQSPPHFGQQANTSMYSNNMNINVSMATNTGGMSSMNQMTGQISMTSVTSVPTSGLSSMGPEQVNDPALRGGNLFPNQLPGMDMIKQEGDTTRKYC

What is called inhibition is the relative decrease from the control value, in per cent. Turning to `CCCCCCCCCC[n+]1cccc2c3ccccc3ccc21`, the inhibition in test [1] is 83.3% (active); in test [2], 110% (active); in test [3], 96.1% (active); in test [4], 95.9% (active); in test [5], 48.9% (active); in test [6] it was 58.6% (active).

Take `CC(=O)NC(Cc1c[nH]c2ccccc12)C(=O)OCC(=O)Nc1ccc2c(c1)OCO2` (centres undefined): the inhibition is 12.4% in test [1], 56.8% (active) in test [2], 56.7% (active) in test [3] and -12.7% in test [4].

Consider `CC1C/C(=C\c2cccnc2)C(=O)/C(=C/c2cccnc2)C1` (centres undefined), for which the inhibition is 61.9% (active) in test [1]; 100% (active) in test [2]; 95.6% (active) in test [3]; 91.5% (active) in test [4]; 98% (active) in test [5]; 93.9% (active) in test [6].

For the molecule `Cc1ccnc2c1ccc1cccnc12`, the inhibition in test [1] was 82.7% (active); in test [2], 108% (active); in test [3] it was 67.4% (active); in test [4] it was 65.5% (active); in test [5], -9.35%; in test [6], 29%.

With `Cc1cccc(/C=C(\c2nc3ccccc3[nH]2)S(=O)(=O)c2ccccc2)c1`, the inhibition in test [1] was 43.2% (active); in test [2] it was 35.1%; in test [3], 48.8% (active); in test [4], 54.1% (active); in test [5], 10.3%; in test [6], 50.5% (active).

As to `O=C(CSc1ncccc1C(=O)O)Nc1ccc2c(c1)OCCO2`, the inhibition is 4.26% in test [1]; 11.1% in test [2]; 16.6% in test [3]; 0.17% in test [4]; -2.25% in test [5]; -11.1% in test [6].

For `Cn1cnc([N+](=O)[O-])c1Oc1ccc2ccccc2c1`, the inhibition in test [1] is 38.9% (active); in test [2], 55.3% (active); in test [3], 54.8% (active); in test [4] it was 10.8%; in test [5] it was 11.9%; in test [6], 19.6%.

As to `O=C1C=CC2(C=C1)O[C@H](Cc1ccccc1)[C@@H](Cc1ccccc1)O2`, the inhibition was 37% (active) in test [1]; 83.4% (active) in test [2]; 73.2% (active) in test [3]; 72.5% (active) in test [4]; 94.4% (active) in test [5]; 63.8% (active) in test [6].

For the molecule `COc1ccc(OC)c(N(CCN2C(=O)c3ccccc3C2=O)C(=O)CCl)c1`, the inhibition in test [1] is 10.9%; in test [2], 30.5%; in test [3] it was 54% (active); in test [4], 16.1%; in test [5], 30.9%; in test [6], 57.6% (active).

On to `CC(C)(C)c1ccc(Oc2ccc(NC(=O)C3CC=CCC3C(=O)O)cc2)cc1` (centres undefined), for which the inhibition was 1.67% in test [1]; 6.39% in test [2]; 0.96% in test [3]; 5.54% in test [4]; 8.31% in test [5]; 19.9% in test [6].

For `CC1C/C(=C/c2ccncc2)C(=O)/C(=C/c2ccncc2)C1` (centres undefined), the inhibition in test [1] was 17.3%; in test [2], 73.6% (active); in test [3] it was 84.2% (active); in test [4], 72.9% (active); in test [5], 93.7% (active); in test [6] it was 90.8% (active).

Regarding `COc1ccc(/C=C/c2nc3ccccc3c(=O)o2)cc1`, the inhibition in test [1] was 38.6% (active); in test [2], -49.3%; in test [3] it was 37.2%; in test [4] it was -63%; in test [5] it was 38.4% (active); in test [6], 84.3% (active).

On to `COc1ccc(NC(=O)/C(Cl)=C(/Cl)S(=O)Cc2ccccc2)cn1` (centres undefined), for which the inhibition is 56.1% (active) in test [1]; 87.8% (active) in test [2]; 78.2% (active) in test [3]; 94.5% (active) in test [4]; 95.8% (active) in test [5]; 100% (active) in test [6].

Turning to `O=C(CCl)N1CCN(S(=O)(=O)Cc2ccccc2)CC1`, the inhibition in test [1] is 25.3%; in test [2], 52.9% (active); in test [3] it was 47.5% (active); in test [4], 15.9%; in test [5], 12.1%; in test [6], 46.2%.

For the molecule `COc1ccc(NS(=O)(=O)c2ccc3c(c2)OCCO3)cc1OC`, the inhibition in test [1] is 10.4%; in test [2] it was 69.7% (active); in test [3], 67.5% (active); in test [4], 35.5% (active); in test [5], 10.1%; in test [6], 27.8%.

As to `CC1=C(CO)C(=O)OC([C@@H](C)C2CC[C@H]3C4C[C@H]5O[C@]56[C@@H](O)C=CC(=O)[C@]6(C)C4CC[C@]23C)C1` (some centres undefined), the inhibition in test [1] is 67.7% (active); in test [2], 66.2% (active); in test [3], 79.8% (active); in test [4] it was 79.6% (active); in test [5], 53.8% (active); in test [6], 41.6%.

Consider `COc1ccc(-c2cc(-c3nc4ccccn4c3NCc3ccccc3)ccc2OC)cc1`, for which the inhibition is 95.2% (active) in test [1]; 109% (active) in test [2]; 97.3% (active) in test [3]; 98.7% (active) in test [4]; 96.8% (active) in test [5]; 98.3% (active) in test [6].

Consider `O=C(NCCc1c[nH]c2ccccc12)c1ccc([N+](=O)[O-])o1`, for which the inhibition in test [1] was 15.7%; in test [2], 62.6% (active); in test [3] it was 59.7% (active); in test [4], 21.7%; in test [5], 2.92%; in test [6], 15.3%.

Turning to `CCN(Cc1ccc(OC)c(F)c1)C(=O)CCl`, the inhibition was 31.7% (active) in test [1]; 78.7% (active) in test [2]; 73.3% (active) in test [3]; 21.3% in test [4]; 31.8% in test [5]; 49.5% (active) in test [6].

As to `Cc1ccc(C(=O)Sc2cccccc2=O)cc1`, the inhibition is 98.1% (active) in test [1]; 107% (active) in test [2]; 98.6% (active) in test [3]; 96.8% (active) in test [4]; 92.9% (active) in test [5]; 99.2% (active) in test [6].

For `C=CC(=O)N1C/C(=C/c2ccc(Cl)cc2)C(=O)/C(=C\c2ccc(Cl)cc2)C1`, the inhibition in test [1] is 17.8%; in test [2] it was 84.7% (active); in test [3], 87.8% (active); in test [4] it was 65.8% (active); in test [5], 97% (active); in test [6] it was 88.4% (active).
